aDG glyco act: increases alpha dystroglycan glycosylation; Pro5-aDG cells, alpha-DG glycosylation AlphaScreen (IIH6); 0% Pro5, 100% B10-LARGE cell signal; activation, % at 10 µM; 0.22% of 360,000 active; AID 624168;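 active means activation of at least 8% versus controls, or a plate z-score of at least 8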;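 further: Pro5 are CHO cells carrying HIG-tagged alpha-DG that lacks glycosylation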
TROY signal inh: TROY signaling inhibition; 0.98% of 360,000 active; AID 1347056; inhibition, % at 10 µM; Q293 LMP1-TROYcd NF-kB luciferase reporter, 4 h;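 active means compounds whose plate-normalised and pattern-corrected inhibition of the luciferase reporter signal at the single screening dose is 50% or more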
LMP1 NFkB inh: Epstein-Barr LMP1 NF-kappaB reporter inhibition; LMP1-induced NF-kappaB luciferase reporter cells, luminescence; inhibition, % at 12.5 µM; 0.69% of 350,000 active; in the data active means inhibition above about 41%; inconclusive means no clear call, values can overlap the other calls
LGR2 antag: Drosophila LGR2 receptor signaling inhibition; inhibition, % at 9.99 µM; 0.35% of 380,000 active; AID 720647; HEK293 LGR2, CRE-luciferase, bursicon-stimulated, 4 h;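 active means drop in luminescence signal, shown as inhibition above about 50% in the replicate tests, limit read from the data, passing the limit was not always enough; inconclusive means probably only some replicates passing the limit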;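 further: agonist challenge used bursicon conditioned medium at about half maximal strength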
HSP90 inh: blocks HSP90-mediated luciferase refolding in reticulocyte lysate. Rabbit reticulocyte lysate, luciferase refolding luminescence, 3 h. inhibition, % at 5.6 µM. 0.91% of 290,000 active. AID 1789;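 active means inhibition above the screen-wide mean plus 3 SD, computed separately per campaign, cut at about 16% in these data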;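 further: inhibitors lower the luminescence because luciferase stays unfolded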
TWEAK-Fn14 inh: inhibitors of TWEAK-Fn14 interaction signaling; TWEAK-stimulated Fn14 reporter cells, luciferase luminescence, 8 h; inhibition, % at 10 µM; 2% of 360,000 active; AID 1159606; in the data active means inhibition above about 50%
Numbers stand for hits; - = inactive; ? = inconclusive; . = no result shown. Compounds with a hit are over-represented: about 2.6% of the library has one in this group of screens.

SMILES	aDG glyco act	TROY signal inh	LMP1 NFkB inh	LGR2 antag	HSP90 inh	TWEAK-Fn14 inh
COc1ccc(Nc2oc(COc3ccccc3F)nc2C#N)cc1	-	-	-	-	-	56.6
COc1ccc2nc3n(c(=O)c2c1)-c1ncccc1C(=O)NC3CC(C)C (configuration not stated)	-	-	-	-	.	76
COc1ccc(CCNC(=O)CSc2nc3[nH]ncc3c(=O)n2-c2ccc(Br)cc2)cc1OC	-	-	-	-	-	-
CCC1CSC(Nc2ccc(C(=O)/C=C/c3ccc(Br)cc3)cc2)=N1 (configuration not stated)	-	-	-	-	-	57.5
C[C@@H]1CN([C@@H](C)CO)C(=O)c2cccc(NC(=O)NC3CCCCC3)c2O[C@H]1CN(C)S(C)(=O)=O	.	.	.	-	.	.
NS(=O)(=O)c1ccc(CCNC(=O)CNC(=O)c2ccccc2Br)cc1	-	-	-	-	-	51
CCC1CCCCN1CC(=O)c1c(C)[nH]c2ccccc12 (configuration not stated)	-	-	-	-	-	-
CCC(C)NC(=O)c1ccc2c(Cl)c3c(nc2c1)CCC3 (configuration not stated)	-	-	-	-	-	-
Cc1oc2cc(OCC(=O)O)ccc2c(=O)c1Oc1ccccc1	-	-	-	-	-	-
O=C(c1ccc2oc(CCc3ccccc3)nc2c1)N1CCC(O)CC1	-	58	-	-	-	-
N#C[C@@H]1[C@@H](c2ccc(C#CC3CCCCC3)cc2)[C@H](CO)N1C(=O)c1cccc(F)c1	.	.	.	-	.	.
O=S(=O)(O)c1ccc(O)c2cc(Nc3ccccc3)ccc12	-	-	-	.	.	79
COc1ccc(Nc2oc(COc3ccc(OC)cc3)nc2C#N)cc1	-	-	-	.	-	85.7
CO[C@@H]1CN(C)C(=O)c2cc(NC(=O)CC(F)(F)F)ccc2OC[C@H](C)N(C(=O)c2ccccc2F)C[C@H]1C	.	.	.	-	.	.
Cc1cc(OCc2cc(C(=O)N3CCC(Oc4cccnc4)CC3)no2)cc(C)c1Cl	-	50	-	-	-	-
CC(C)(C)c1cc(C(=O)NNC(=O)Nc2cccc(Cl)c2)n(Cc2ccccc2)n1	-	-	53.0	.	-	-
N#CC1=C(N)Oc2c(ccc3ccccc23)C1c1cccs1 (configuration not stated)	.	.	.	.	-	.
O=C(C[C@@H]1C[C@@H]2c3cc(NS(=O)(=O)c4ccc(F)cc4)ccc3O[C@@H]2[C@@H](CO)O1)N1CCc2ccccc2C1	.	.	.	-	.	.
CO[C@@H]1CN(C)C(=O)c2ccc(NS(C)(=O)=O)cc2OC[C@@H](C)N(C(=O)C2CCCC2)C[C@@H]1C	.	.	.	-	.	.
CCCC#Cc1cnc2c(c1)C(=O)N([C@@H](C)CO)C[C@@H](C)[C@@H](CN(C)C(=O)NC1CCCC1)O2	.	.	.	-	.	.
Cc1nc(C)c(C(=O)N2CCCC(C(=O)c3ccc4ccccc4c3)C2)s1 (configuration not stated)	-	-	-	-	-	-
CCc1nonc1NC(=O)c1oc2ccc(F)cc2c1C	-	-	42	-	-	-
O=[N+]([O-])c1cc([N+](=O)[O-])c2cc3ccccc3nc2c1	-	-	-	-	-	93
Cc1c(/C(O)=C2\C(=O)C(=O)N(CCCN(C)C)C2c2ccco2)cnn1-c1ccccc1 (configuration not stated)	-	80	-	-	.	80
Cc1cc(C(=O)Nc2nc3c(s2)CCCC3)no1	-	-	-	.	-	61
SMILES	aDG glyco act	TROY signal inh	LMP1 NFkB inh	LGR2 antag	HSP90 inh	TWEAK-Fn14 inh
COc1ccc2nc(Sc3c([N+](=O)[O-])nc(C)n3Cc3ccccc3)[nH]c2c1	.	.	.	.	-	.
CC(C)c1nnc(NC(=O)CCCC(=O)O)s1	-	.	-	.	-	75.8
O=C(Nc1cccc(C(F)(F)F)c1)Oc1ccc(Cl)c2cccnc12	-	-	-	-	-	74
CC(=O)c1c(C)[nH]c(C(=O)CSc2ncnc3sc(-c4ccccc4)cc23)c1C	-	-	-	.	-	64
COc1nn(-c2ccccc2)c(=O)c(Cl)c1Cl	-	74	-	-	-	99
O=C(C[C@@H]1C[C@@H]2c3cc(NC(=O)C4CCOCC4)ccc3O[C@@H]2[C@H](CO)O1)NCc1cccc(F)c1	.	.	.	-	.	.

Screening results as filed in PubChem.
